“And” between values parts separate entries of the source, which are not always exact repeats. Equal values may be shown once. Records with an inconclusive call do not appear. The source made the active and inactive calls. Calls follow the shape of the full dose curve.
Experiment: qHTS for Inhibitors of the Functional Ribonucleoprotein Complex (vRNP) of Lassa (LASV) Arenavirus: LASV Confirmatory Screen - GLuc reporter signal
Conditions: LASV minigenome vRNP, Gaussia luciferase reporter; series mostly up to 53.9 µM
In the case of CC[C@@]1([C@@H]2O[C@@H]([C@H]3O[C@@](O)(CO)[C@H](C)C[C@H]3C)C[C@H]2C)CC[C@H]([C@]2(C)CC[C@]3(C[C@H](O)[C@@H](C)[C@@H]([C@@H](C)[C@@H](OC)[C@H](C)C(=O)O)O3)O2)O1, the Potency is reported as 0.335 µM (active).
With CCC[C@H](N[C@@H](C)C(=O)N1[C@@H]2CCCC[C@H]2C[C@H]1C(=O)O)C(=O)OCC the Potency was “inactive”.
In the case of Cc1cccc(-c2[nH]c(C(C)(C)C)nc2-c2ccc3c(c2)OCO3)n1, the Potency is reported as 3.43 µM (active).
With O=C1Cc2cc(CCN3CCN(c4nsc5ccccc45)CC3)c(Cl)cc2N1 the Potency was 2.17 µM (active) and 3.43 µM (active).
For CCn1c(-c2nonc2N)nc2cnc(Oc3cccc(NC(=O)c4ccc(OCCN5CCOCC5)cc4)c3)cc21, the Potency was 2.73 µM (active).
In the case of O=C(Nc1ccc([N+](=O)[O-])cc1Cl)c1cc(Cl)ccc1O, the Potency is reported as 0.968 µM (active).
With O=C(Nc1ccccc1)c1cc([N+](=O)[O-])ccc1Cl the Potency was 24.3 µM (active).
For CC12C(=O)OC(=O)C1(C)C1CCC2O1 (stereo not given), the Potency was 9.68 µM (active).
In the case of Cc1cc(N)c2ccccc2[n+]1CCCCCCCCCC[n+]1c(C)cc(N)c2ccccc21, the Potency is reported as 1.37 µM (active).
With CNCCCC1c2ccccc2C=Cc2ccccc21 the Potency was 30.6 µM (active).
For FC(F)(F)c1ccc(C=Cc2nc(COc3ccc(CCCCn4ccnn4)cc3)co2)cc1, the Potency was 0.0153 µM (active).
With C=C1CC[C@@H]2[C@](C)(CO)[C@H](O)CC[C@@]2(C)[C@@H]1/C=C/C1=CCOC1=O the Potency was 21.7 µM (active).
In the case of COc1cccc(-c2ccc(NC(=O)C3=C(C(=O)O)CCC3)c(F)c2)c1, the Potency is reported as 6.85 µM (active).
For CCC(C)c1nccnc1OC (stereo not given), the Potency was “inactive”.
For CCc1cncnc1N1CCN(Cc2nc3ccc(C(F)(F)F)cc3[nH]2)CC1, the Potency was 3.95 µM (active).
In the case of CC1OC(=O)[C@@H](C(C)C)NC(=O)C(C(C)C)OC(=O)[C@H](C(C)C)NC(=O)C(C)OC(=O)[C@@H](C(C)C)NC(=O)C(C(C)C)OC(=O)[C@H](C(C)C)NC(=O)C(C)OC(=O)[C@@H](C(C)C)NC(=O)C(C(C)C)OC(=O)[C@H](C(C)C)NC1=O (stereo not given in full), the Potency is reported as 0.153 µM (active).
In the case of O=C(CCCN1CCN(c2ccc(F)cc2)CC1)NC1c2ccccc2CSc2ccccc21 (stereo not given), the Potency is reported as “inactive”.
With CO/C=C(/C(=O)OC)c1ccccc1Oc1cc(Oc2ccccc2C#N)ncn1 the Potency was 6.27 µM (active).
In the case of COc1ccc(Cc2nccc3cc(OC)c(OC)cc23)cc1OC, the Potency is reported as 3.06 µM (active) and 3.85 µM (active).
For O=C1c2ccccc2-n2c1nc1ccccc1c2=O, the Potency was 2.43 µM (active).
For COc1ccc2c(c1OC)CN1CCc3cc4c(cc3C1C2)OCO4 (stereo not given), the Potency was 21.7 µM (active).
With CC(=O)OCC(=O)[C@@]12N=C(C)O[C@H]1C[C@H]1[C@@H]3CCC4=CC(=O)C=C[C@]4(C)[C@@H]3[C@@H](O)C[C@@]12C the Potency was “inactive”.
For CC(O)C(O)[C@H]1CNc2nc(N)[nH]c(=O)c2N1 (stereo not given in full), the Potency was “inactive”.
With CC(C)=CCC/C(C)=C/CC/C(C)=C/CC[C@]1(C)CCc2c(C)c(O)c(C)c(C)c2O1 the activity, negative = inhibition was -9.56% [at 6 µM] (inactive).
With CC(C)(C)C1CCC(CC2=C(O)c3ccccc3C(=O)C2=O)CC1 (stereo not given) the Potency was 6.85 µM (active).

Source: PubChem BioAssay AID1347087 (National Center for Advancing Translational Sciences (NCATS), 2019)
